In all, about 310,000 compounds went through this assay and about 1,200 (0.39%) were called active. No rule for the calls is given here. These entries were drawn from the full list. Potency and affinity values are given separately.
Each compound was assayed against Large T antigen (Simian virus 40) (UniProt P03070) (assay: SV40 large T antigen inhibitors, biochemical (AID 1903)). Details: SV40 large T antigen ATPase/helicase inhibition assay; at 20 µM; active compounds read high.
Sequence of Large T antigen (Simian virus 40) (P03070 whole entry, looked up): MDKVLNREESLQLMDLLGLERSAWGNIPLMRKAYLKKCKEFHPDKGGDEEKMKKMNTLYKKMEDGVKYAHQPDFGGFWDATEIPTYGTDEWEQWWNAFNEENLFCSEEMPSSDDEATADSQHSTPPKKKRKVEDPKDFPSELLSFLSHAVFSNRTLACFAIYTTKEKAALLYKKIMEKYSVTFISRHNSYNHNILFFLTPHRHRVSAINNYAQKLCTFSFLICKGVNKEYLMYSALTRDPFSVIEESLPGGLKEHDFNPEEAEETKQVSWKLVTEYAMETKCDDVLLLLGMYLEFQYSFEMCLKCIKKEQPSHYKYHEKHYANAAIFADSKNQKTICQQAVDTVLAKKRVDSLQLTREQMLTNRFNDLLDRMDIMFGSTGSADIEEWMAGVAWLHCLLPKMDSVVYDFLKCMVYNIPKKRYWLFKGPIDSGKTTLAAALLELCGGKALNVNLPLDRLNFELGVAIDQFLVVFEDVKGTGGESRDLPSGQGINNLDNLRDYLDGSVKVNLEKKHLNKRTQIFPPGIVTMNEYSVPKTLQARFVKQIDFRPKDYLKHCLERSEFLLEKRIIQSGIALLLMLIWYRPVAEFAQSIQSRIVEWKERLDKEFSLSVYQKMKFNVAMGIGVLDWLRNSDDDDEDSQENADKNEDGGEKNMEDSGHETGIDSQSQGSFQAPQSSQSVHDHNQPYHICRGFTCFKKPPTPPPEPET

inhibition, inactive:
Cc1c(/C(Cc2ccccc2)=N/O)c2ccccc2n1C 15.5%
COc1ccccc1N(Cc1ccccc1)S(=O)(=O)c1cccc(C(=O)Nc2cc(C)ccn2)c1 11.2%
O=C(Nc1ccc2c3c(cccc13)CC2)c1ccc(Br)o1 -1.82%
O=C(COC(=O)c1cc(S(=O)(=O)N2CCOCC2)ccc1Cl)Nc1ccc2c(c1)OCO2 -0.55%
O=C(Cn1nnc2ccccc21)NC1CCCCC1 7.66%
CC(C(N)=O)N1c2cccc3cccc(c23)S1(=O)=O (configuration not stated) 5.84%
Cc1cc(C)c(OCC(=O)Nc2ccccn2)c([N+](=O)[O-])c1 4.36%
COCCCNC(=O)c1ccc2c(=O)n(Cc3ccc(OC)cc3)c(=O)[nH]c2c1 17.4%
COc1ccc(CCNC(=O)CNC(=O)Cn2cnc3sc(C)c(C)c3c2=O)cc1OC -8.68%
COc1ccc(Nc2c(C)cccc2C)cc1 -1.03%
COc1ccc(Nc2ccc(Nc3ccc(OC)cc3)nn2)cc1 10.9%
O=C(O)CC1c2ccccc2CCN1S(=O)(=O)c1ccccc1 (configuration not stated) 16.2%
CCOCCc1nnc(NC(=O)Cc2ccc(Br)cc2)s1 4.12%
O=C(Cc1n[nH]c(=O)[nH]c1=O)N/N=C/c1cccc(O)c1 9.95%
Cc1ccc(Oc2nc3ccccc3n3c(C)nnc23)c(C)c1 1.35%
CCN(CC(=O)NC(=O)NC1CCCC1)Cc1ccccc1 14.2%
c1cn2c(Nc3ccc4c(c3)OCCO4)c(-c3ccc(N4CCOCC4)cc3)nc2cn1 29.1%
COc1cc(-c2nc3cnccn3c2Nc2ccc(C(C)C)cc2)ccc1O 9.43%
Fc1ccc(-c2nc3cnccn3c2NC2CCCC2)cc1 3.13%
Clc1ccc(-c2nc3cnccn3c2NC2CCCC2)cc1 8.26%
c1ccc(-c2nc3cnccn3c2Nc2ccc3c(c2)OCCO3)cc1 9.23%
Cc1ccc(-c2nc3cnccn3c2Nc2ccc3c(c2)OCO3)cc1 25.3%
COc1cc(-c2nc3cnccn3c2Nc2ccc(C)cc2)ccc1O 37%
COc1ccc(-c2nc3cnccn3c2Nc2ccc3c(c2)OCO3)cc1 21.4%
CC(=O)c1c(C)[nH]c(C(=O)OCc2c(F)cccc2Cl)c1C 20.8%
CN(C)C(=O)c1cn(-c2ccccc2)nc1-c1cc2ccccc2o1 0.09%
CCCC1CCC(c2ccc(/C(N)=N/O)cc2)CC1 (configuration not stated) 4.39%
CC(=O)NC(N1CCCCC1)C(F)(F)C(F)(F)C(F)(F)C(F)F (configuration not stated) -2.22%
Cc1c(Cl)cccc1NC(=S)N(CCCN1CCOCC1)Cc1cccs1 3.79%
Oc1ccc(-c2nc3ncccn3c2Nc2ccc3c(c2)OCCO3)cc1 13.3%
Clc1ccc(-c2nc3ncccn3c2Nc2ccc3c(c2)OCO3)cc1 7.55%
CC(C)OC(=O)/C(=C/c1ccc2c(c1)c1ccccc1n2C)NC(=O)c1ccccc1 3.18%
COc1ccc2c(c1)-c1nc(/N=C/c3ccc(O)cc3)sc1CC2 15.8%
COc1ccc2c(c1)-c1nc(/N=C/c3c(O)ccc4ccccc34)sc1CC2 23.1%
Cn1nc(-c2ccccc2)cc1NC(=O)C1CCCCC1 5.74%
Cc1ccc(C(=O)c2cc(C)sc2N)cc1 19.1%
Nc1ccc(C(=O)c2cccs2)cc1 6.86%
CC(C)CSC1=NSC2=NC(=O)/C(=C\c3coc4ccccc4c3=O)C(=N)N12 13.7%
CSC1=NSC2=NC(=O)/C(=C/c3coc4ccccc4c3=O)C(=N)N12 12.2%
CCSC1=NSC2=NC(=O)/C(=C\c3coc4ccccc4c3=O)C(=N)N12 28.2%
N=C1/C(=C\c2coc3ccccc3c2=O)C(=O)N=C2SC=CN12 34.7%
CSC1=NSC2=NC(=O)/C(=C/c3coc4ccc(O)cc4c3=O)C(=N)N12 17.7%
N=C1/C(=C/c2coc3ccccc3c2=O)C(=O)N=C2SC(c3ccco3)=NN12 51.6%
COc1ccccc1N1CCN(C(=O)c2oc3ccc(F)cc3c2C)CC1 -1.49%
O=C(CC(Sc1ccc(Br)cc1)C(=O)O)c1ccc(F)cc1 (configuration not stated) 7.72%
Cc1ccc(SC(CC(=O)c2ccc(C)cc2)C(=O)O)cc1 (configuration not stated) 19.4%
COc1ccc(C2=NN(Cc3ccccc3)C3C(=O)NC(=O)C23)cc1 (configuration not stated) 4.68%
CN1C(=O)C2C(c3ccc(N(C)C)cc3)NN(Cc3ccccc3)C2C1=O (configuration not stated) 19.9%
CCOC(=O)N1CCN(c2cc(=O)n(-c3ccc(OC)cc3)c(=O)[nH]2)CC1 -2.27%
Cc1ccccc1CNC(=O)Cn1ccc2cc(S(=O)(=O)N3CCCCCC3)ccc21 5.82%
O=C(COC(=O)c1ccc(CO)cc1)Nc1ccc(OC(F)F)cc1 -2.98%
Cc1nnc(NC(=O)CCS(=O)(=O)c2ccccc2)s1 19.4%
Cn1c(CO)nc2cc(N)ccc21 24.9%
Nc1ccc2c(c1)nc(Cc1ccccc1)n2CCO 32.4%
Cn1ccnc1Sc1cc(Cl)ccc1[N+](=O)[O-] 1.59%
CCOC(=O)C1=NN(C(C)=O)C2(CC(=O)N(c3ccc(C)c(C)c3)C2=O)C1 (configuration not stated) 10.2%
O=C(NCC1CCCO1)C1CCN(C2CCN(C3CCCCCC3)CC2)CC1 (configuration not stated) 6.53%
CSc1nc(C)c(CCOCc2ccc(F)cc2)c(=O)[nH]1 6.59%
COc1ccccc1N1C(=O)CC(Sc2nc(C)cc(C)n2)C1=O (configuration not stated) 5.59%
COc1ccccc1N1C(=O)C2CC(C)=C(C)CC2C1=O (configuration not stated) 6.96%
CCCCOc1ccc(C2(C)NC(=O)NC2=O)cc1 (configuration not stated) 3.93%
COc1ccc(S(=O)(=O)N(CC(=O)NCc2ccncc2)c2ccc(C)cc2)cc1OC 7.04%
